# Reference: PubChem BioAssay (EPA / NIEHS)
# Records with an inconclusive call do not appear. Calls of active or inactive are those of the source. Rule for the calls: active = hit-call score of the fitted dose curve at least 0.9, where 1 is the maximum; inconclusive = response in the unintended direction; inactive = score below 0.9.
# Assays:
# [1] = biological target: Cellular tumor antigen p53 (Homo sapiens) (UniProt P04637); experiment: TOX21_p53_BLA_p2_ratio: Tox21 HCT-116 p53 Agonism Beta-lactamase Assay, Ratio, Phase 2 (AID 2283592)
# Cellular tumor antigen p53 (Homo sapiens), sequence (P04637 whole entry, looked up): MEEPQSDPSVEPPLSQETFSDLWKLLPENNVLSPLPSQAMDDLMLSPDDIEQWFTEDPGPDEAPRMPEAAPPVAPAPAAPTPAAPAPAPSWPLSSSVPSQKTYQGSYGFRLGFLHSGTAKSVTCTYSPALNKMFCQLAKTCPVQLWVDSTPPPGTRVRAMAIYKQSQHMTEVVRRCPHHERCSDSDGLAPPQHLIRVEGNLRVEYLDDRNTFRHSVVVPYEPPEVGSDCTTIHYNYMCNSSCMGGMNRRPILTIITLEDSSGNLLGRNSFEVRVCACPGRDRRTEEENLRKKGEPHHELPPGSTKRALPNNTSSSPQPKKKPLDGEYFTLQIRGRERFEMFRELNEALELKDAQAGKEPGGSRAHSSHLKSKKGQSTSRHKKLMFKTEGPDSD
# Summary of the method: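 HCT-116 cells with p53-responsive beta-lactamase reporter, 4000 cells/well, preincubated 5 h, then compound in DMSO (217-fold dilution) for 16 h at 37C. CCF4-AM substrate 2 h at room temperature; 460/530 nm emission ratio fitted upward versus DMSO.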
# [2] = TOX21_p53_BLA_p3_viability: Viability Assessment in the Tox21 HCT-116 p53 Agonism Beta-lactamase Assay, Phase 3 (AID 2283593);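 note: cells exposed to compound for 16 h before reading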
# Summary of the method: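 HCT-116 cells (4000/well) rested 5 h at 37C, then got DMSO compounds by pin tool (217-fold dilution) for 16 h at 37C, 5% CO2. After the bla read, CellTiter-Glo was added and luminescence read at 30 min, room temperature.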
# [3] = biological target: Cellular tumor antigen p53 (Homo sapiens) (UniProt P04637); experiment: TOX21_p53_BLA_p3_ratio: Tox21 HCT-116 p53 Agonism Beta-lactamase Assay, Ratio, Phase 3 (AID 2283596)
# Summary of the method: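 HCT116 p53-bla cells (4000/well) given compound in DMSO (217-fold dilution) after 5 h, incubated 16 h at 37C. CCF4-AM substrate 2 h at room temperature; 460/530 nm emission ratio, gain fitted against DMSO.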
# [4] = TOX21_p53_BLA_p4_viability: Viability Assessment in the Tox21 HCT-116 p53 Agonism Beta-lactamase Assay, Phase 4 (AID 2283597);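 note: hits lower the luminescence signal meaning cytotoxicity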
# Summary of the method: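 HCT-116 p53-bla cells, 4000/well, dosed after 5 h attachment and incubated 16 h at 37 °C, 5% CO2. Viability from CellTiter-Glo ATP luminescence after 30 min at room temperature, taken after the beta-lactamase read; loss of signal indicates cytotoxicity.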
# [5] = biological target: Cellular tumor antigen p53 (Homo sapiens) (UniProt P04637); experiment: TOX21_p53_BLA_p5_ratio: Tox21 HCT-116 p53 Agonism Beta-lactamase Assay, Ratio, Phase 5 (AID 2283599)
# Summary of the method: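 HCT-116 cells carrying a p53-inducible beta-lactamase reporter were seeded at 4000 cells/well and dosed after 5 h with compound in DMSO (217-fold dilution). After 16 h at 37C, CCF4-AM substrate was added for 2 h, and the 460/530 nm emission ratio was scored as gain-of-signal versus DMSO.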
# [6] = TOX21_p53_BLA_p5_viability: Viability Assessment in the Tox21 HCT-116 p53 Agonism Beta-lactamase Assay, Phase 5 (AID 2283600)
# Summary of the method: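 HCT-116 p53 beta-lactamase reporter cells, 4000/well, were exposed to compound (pin transfer, 217-fold dilution) for 16 hours at 37C. Cellular ATP was read by CellTiter-Glo luminescence after 30 min at room temperature.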
# [7] = biological target: Cellular tumor antigen p53 (Homo sapiens) (UniProt P04637); experiment: TOX21_p53_BLA_p4_ratio: Tox21 HCT-116 p53 Agonism Beta-lactamase Assay, Ratio, Phase 4 (AID 2283601)
# Summary of the method: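 HCT116 cells carrying an inducible beta-lactamase reporter were plated at 4000 cells/well, rested 5 h, then exposed to compounds in DMSO (217-fold dilution) for 16 h at 37C. CCF4-AM substrate was loaded 2 h at room temperature; 460/530 nm emission ratio scored gain-of-signal versus DMSO.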
# [8] = biological target: Thyroid hormone receptor alpha (Rattus norvegicus) + Thyroid hormone receptor beta (Rattus norvegicus) (UniProt P18113+P63059); experiment: TOX21_TR_LUC_GH3_Antagonist_Followup: Tox21 GH3 Thyroid Hormone Receptor Antagonism Luciferase Follow-Up Assay (AID 2283942)
# Summary of the method: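 Rat pituitary GH3 cells with a TRα/TRβ-driven luciferase reporter, 5 h attachment, then 15 concentrations (92 uM to 5nM final) plus 1.0 nM T3 agonist, 24 h at 37C/5% CO2. ONE-Glo luminescence; signal change fitted against DMSO baseline.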
# [9] = TOX21_TR_RXR_BLA_Antagonist_Followup_viability: Viability Assessment in the Tox21 Thyroid Hormone Receptor beta Retinoid X Receptor alpha (RXRa) Antagonism Beta-lactamase (BLA) Follow-Up Assay (AID 2283979)
# Summary of the method: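 RXRa-UAS-bla HEK293T cells seeded 2,500/well in phenol red-free DMEM with 2% charcoal-stripped FBS, attached 5 h, then exposed to compounds at 11 concentrations in triplicate for 16 h at 37C/5% CO2. Viability read by CellTiter-Glo ATP luminescence; bidirectional fit versus DMSO.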
# [10] = TOX21_p53_BLA_p2_viability: Viability Assessment in the Tox21 HCT-116 p53 Agonism Beta-lactamase Assay, Phase 2 (AID 2283591);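 note: compound exposure lasted 16 h at 37 °C; actives lower the ATP signal meaning cytotoxicity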
# Summary of the method: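 HCT-116 p53-bla cells (4000/well) rested 5 h at 37C, then received compounds in DMSO (217-fold dilution) for 16 h at 37C, 5% CO2. After the CCF4 read, CellTiter-Glo was added; ATP luminescence was read after 30 min at room temperature.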
smiles,measurement,setting,value
C[C@]12CC[C@H]3[C@@H](CCC4=C(Cl)C(=O)CC[C@@]43C)[C@@H]1CC[C@@H]2O,outcome,[1],inactive
same,outcome,[2],inactive
same,outcome,[3],inactive
same,outcome,[4],inactive
same,outcome,[5],inactive
same,outcome,[6],inactive
same,outcome,[7],inactive
same,outcome,[8],inactive
same,outcome,[9],inactive
Oc1cccc[c]1[Hg][Cl],AC50,[1],8.58 µM (active)
same,AC50,[2],9.5 µM (active)
same,AC50,[3],18.6 µM (active)
same,AC50,[4],4.24 µM (active)
same,AC50,[5],6.39 µM (active)
same,AC50,[6],3.94 µM (active)
C=CC(=C)C,outcome,[10],inactive
same,outcome,[6],inactive
CN(C)CCCCCCN(C)C,outcome,[10],inactive
same,outcome,[6],inactive
